# Laboratory results from PubChem BioAssay (NCI).
# This is part of a sample that, as a whole, favours compounds with a hit. Of some 83,000 tested, about 20% had one in any assay.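 96-well plates, one dose, 48 hours. Percent growth reported; active if below 10.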 A number with no mark means an inactive call. Calls of active or inactive are those of the source.
# Experiments:
# Test in all cases: NCI-60 one-dose screen, 48 h (100 = growth as untreated, 0 = no growth, -100 = all killed)
# NCI-H322M lung = conditions: 10 µM unless noted
# HOP-62 NSCLC = conditions: 10 µM unless noted
# COLO 205 colon = conditions: 10 µM
# SNB-19 CNS = conditions: 10 µM unless noted
# PC-3 prostate = conditions: 10 µM unless noted
# EKVX NSCLC = conditions: 10 µM unless noted
# CAKI-1 renal = conditions: 10 µM unless noted
# A498 renal = conditions: 10 µM unless noted
# CCRF-CEM leukemia = conditions: 10 µM unless noted
# OVCAR-8 ovarian = conditions: 10 µM unless noted
# OVCAR-4 ovarian = conditions: 10 µM unless noted
# SK-OV-3 ovarian = conditions: 10 µM unless noted
# HS 578T breast = conditions: 10 µM unless noted
# HOP-92 NSCLC = conditions: 10 µM unless noted
# A549/ATCC NSCLC = conditions: 10 µM unless noted
# HT29 colon = conditions: 10 µM unless noted
# TK-10 renal = conditions: 10 µM unless noted
# NCI-H522 lung = conditions: 10 µM unless noted
# NCI-H226 lung = conditions: 10 µM unless noted
SMILES,growth (NCI-H322M lung),growth (HOP-62 NSCLC),growth (COLO 205 colon),growth (SNB-19 CNS),growth (PC-3 prostate),growth (EKVX NSCLC),growth (CAKI-1 renal),growth (A498 renal),growth (CCRF-CEM leukemia),growth (OVCAR-8 ovarian),growth (OVCAR-4 ovarian),growth (SK-OV-3 ovarian),growth (HS 578T breast),growth (HOP-92 NSCLC),growth (A549/ATCC NSCLC),growth (HT29 colon),growth (TK-10 renal),growth (NCI-H522 lung),growth (NCI-H226 lung)
C[C@]12C[C@H](O)[C@H]3[C@@H](CCC4=CC(=O)CC[C@@]43C)[C@@H]1CC[C@@H]2O,110%,105%,99.8%,104%,95.3%,94.8%,88%,116%,97.3%,114%,104%,105%,105%,–,–,–,–,–,–
CC(=O)O[C@H]1C[C@H](O[C@H]2[C@@H](O)C[C@H](O[C@H]3[C@@H](O)C[C@H](O[C@H]4CC[C@@]5(C)C(CCC6C5C[C@@H](O)[C@]5(C)[C@@H](C7=CC(=O)OC7)CC[C@]65O)C4)O[C@@H]3C)O[C@@H]2C)O[C@H](C)[C@H]1O[C@@H]1O[C@H](CO)[C@@H](O)[C@H](O)[C@H]1O (some centres not stated),–,–,-74.2% (active),–,-6.71% (active),-98.3% (active),-94.4% (active),-19.5% (active),-23.5% (active),-92.6% (active),-70.4% (active),-97.4% (active),2.41% (active),-15.1% (active),-100% (active),-86% (active),-91% (active),–,–
Nc1ccc(N)c2c1Oc1ccccc1O2,97.2%,95.5%,106%,104%,88%,92.1%,84.3%,–,30.3%,97.5%,110%,94.6%,75.2%,–,107%,110%,131%,–,–
C#CC1(O)CCC2(C)C(CCC3C4CCC(=O)C4(C)CCC32)C1 (configuration not stated),–,94.3%,106%,95%,90.9%,89.3%,–,98.2%,91.2%,97.6%,95.8%,97.6%,94.3%,–,92%,86.9%,91.7%,86.9%,–
c1ccc([As]=[As]c2ccccc2)cc1 (configuration not stated),-40.5% (active),-54.4% (active),-89.6% (active),20.5%,–,–,–,-48.5% (active),–,-22.4% (active),7.07% (active),27.5%,37.8%,–,-22.8% (active),-82.8% (active),-86% (active),–,–
O=C(CCF)c1ccc(O)cc1,101%,–,105%,96.2%,98%,99.3%,–,–,95%,99.2%,103%,103%,–,100%,101%,98.2%,–,87.6%,–
Cc1cc(NC(=O)/C=C/c2ccc([N+](=O)[O-])cc2)ccc1S(=O)(=O)F,84.8%,103%,–,109%,98.9%,–,114%,98.7%,98.2%,98.6%,–,99.9%,–,–,98.8%,99.7%,96.2%,–,–
CC(/C=N/N=C(N)N)=N/N=C(N)N,34.9%,81.1%,81.7%,–,108%,92.9%,83%,90.2%,90.1%,77.8%,91.9%,–,88.6%,–,–,91.8%,74.2%,117%,–
CC(C)(C)N(Cc1ccccc1)N=O,101%,99.4%,–,97%,98.7%,–,92.9%,95.4%,98.4%,95.7%,98.2%,96.2%,109%,–,–,104%,–,90.3%,–
CNC(=O)O/N=C(/C)c1ccc(Cl)cc1,–,99.4%,107%,112%,91.8%,–,98.2%,92.2%,96.3%,102%,97.3%,96.8%,–,–,99.3%,99.1%,–,96.5%,92.1%
O=C(O)c1nn(Cc2ccc(Cl)cc2)c2ccccc12,127%,–,111%,96.7%,98.7%,–,106%,96.5%,98.7%,92.7%,100%,113%,105%,–,102%,118%,123%,96.8%,–
O=[N+]([O-])c1ccc2cnn(CSP(=S)(c3ccccc3)c3ccccc3)c2c1,92.9%,–,101%,88.6%,58.6%,–,81.5%,–,45.9%,82.4%,73.1%,90.1%,–,65.7%,73.3%,39.6%,127%,–,–
[N-]=[N+]=NC(C(=O)O)c1ccccc1 (configuration not stated),101%,101%,104%,100%,112%,99.7%,91.8%,101%,–,100%,–,99.5%,113%,–,–,99.1%,106%,87.3%,–
O=S(=O)(F)c1ncnc2nc[nH]c12,97.9%,86.5%,115%,93.4%,–,103%,81.4%,97.2%,101%,100%,102%,94.7%,77.1%,–,98.5%,101%,103%,–,–
Oc1ccc(Br)cc1CN1CCN(Cc2ccc(Cl)cc2)CC1,103%,57.6%,–,87.8%,54%,–,59.5%,105%,26.7%,–,65.5%,–,80.9%,–,62.3%,70.2%,106%,-84.4% (active),–
NC(=O)C(Cl)Cl,94.4%,102%,113%,99.2%,97.5%,–,–,106%,-19.9% (active),99.9%,105%,109%,117%,–,–,116%,–,109%,–
COc1ccccc1N1CCN(CCc2c[nH]c3cc4c(cc23)OCO4)CC1,72.1%,–,–,79.6%,58.4%,77.7%,75.5%,108%,75.4%,–,99.2%,104%,69.5%,-8.6% (active),–,44.2%,89.7%,72%,–
NC(=O)OCC(CO)(c1ccccc1)c1ccccc1,–,94.9%,105%,108%,93.2%,–,–,81.7%,94.4%,100%,99.7%,99.1%,110%,92.9%,103%,97.9%,97.7%,98.8%,96.2%
CN1CCN(C(=O)COc2ccc(/C=C3\CC4C5CC=C6CC(Cl)CCC6(C)C5CCC4(C)C3=O)cc2)CC1 (configuration not stated),85.7%,96.7%,60.5%,98%,71.3%,68.2%,70.1%,75.3%,49.3%,78.9%,70.7%,85.8%,–,–,–,-9.75% (active),–,61.5%,–
N#Cc1ncc(/N=C/c2ccc(N(CCCl)CCCl)cc2)s1,121%,–,–,89%,66.9%,91.2%,7.36% (active),88.2%,56.2%,78.3%,81.9%,–,90.4%,–,86%,91.6%,–,–,–
O=C(O)CNC(=O)c1ccccc1,–,93.4%,104%,–,102%,–,83.2%,85%,101%,113%,105%,104%,108%,92.4%,101%,114%,–,–,109%
CC[C@@]1(C2O[C@@H](C3O[C@@](O)(CC)[C@H](C)C[C@@H]3C)C[C@@H]2C)CC[C@H]([C@]2(C)CCC3(C[C@H](O)[C@@H](C)[C@@H]([C@H](C)[C@@H](OC)[C@H](C)C(=O)O)O3)O2)O1 (some centres not stated),38.8%,–,–,31.1%,–,26.1%,24.5%,42.7%,–,31%,29.7%,–,–,–,17.6%,–,49.1%,–,–
